# CYP2C19 inhib = inhibitors of human CYP2C19. P33261. CYP2C19 Supersomes, luciferin-H EGE luminescence, 30 min. inhibition, % at 5 µM. 96,000 tested, 21% active. AID 778;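 active = CYP2C19 inhibition above a set limit at 5 µM in the primary screen, cut at about 50% in these data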
# CYP2C9 act = CYP2C9 (human) activation | recombinant CYP2C9, luciferin-H conversion, luminescence; active compounds read high; factor 1 = untreated enzyme, 0 = blocked | activation factor at 5 µM | 96,000 tested, 1.4% active | AID 1024;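 active = activation factor of 2 or more for CYP2C9 at a 5 µM dose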
# Target sequence (P11712 whole entry, looked up): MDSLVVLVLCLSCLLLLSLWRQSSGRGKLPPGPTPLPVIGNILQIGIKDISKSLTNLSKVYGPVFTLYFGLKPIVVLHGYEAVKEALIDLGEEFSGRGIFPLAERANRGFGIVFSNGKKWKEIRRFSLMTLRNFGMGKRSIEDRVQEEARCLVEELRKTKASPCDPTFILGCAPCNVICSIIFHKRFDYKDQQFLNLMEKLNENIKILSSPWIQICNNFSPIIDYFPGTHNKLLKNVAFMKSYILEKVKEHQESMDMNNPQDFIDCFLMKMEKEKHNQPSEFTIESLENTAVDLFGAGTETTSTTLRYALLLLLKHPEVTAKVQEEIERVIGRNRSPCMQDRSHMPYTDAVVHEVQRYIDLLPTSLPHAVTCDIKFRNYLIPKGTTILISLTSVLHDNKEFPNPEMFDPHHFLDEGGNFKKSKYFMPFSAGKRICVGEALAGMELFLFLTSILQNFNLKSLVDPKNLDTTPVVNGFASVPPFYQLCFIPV
# PLAP activator = activators of human placental alkaline phosphatase | P05187 | purified PLAP enzyme, luminescent substrate read-out; active compounds read high | activation fold at 20 µM | 96,000 tested, 1.2% active | AID 696; in the data active = activation fold above about 2
# CYP2C19 activ = increases human CYP2C19 enzyme activity. P33261. activation factor at 5 µM. 96,000 tested, under 10 active. recombinant CYP2C19, luciferin-H EGE luminescence; active compounds read high; 0 = fully inhibited enzyme, 1 = untreated enzyme;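 active = activation factor of at least 2 at 5 µM in the primary screen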
# CYP2C9 inh = human CYP2C9 inhibition; P11712; CYP2C9 Supersomes, luciferin-H conversion, luminescence; inhibition, % at 5 µM; 96,000 tested, 20% active; AID 777;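 active = blocking of liver enzyme CYP2C9 beyond about 50% at 5 µM, limit read from the data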
# Hits are given with their value; i = inactive; nt = no result given. Shown are actives, neighbours in structure and some others; about 31% of the full set was active somewhere.
SMILES,CYP2C19 inhib,CYP2C9 act,PLAP activator,CYP2C19 activ,CYP2C9 inh
Cc1nc2sc(C(c3cccc(F)c3)N3CC(C)OC(C)C3)c(O)n2n1 (configuration not stated),i,i,i,i,i
O=C1CSC(c2cn(-c3ccccc3)nc2-c2cc3ccccc3oc2=O)N1Cc1cccnc1 (configuration not stated),i,i,i,i,i
O=C(O)CC1Oc2ccc(Cl)cc2NC1=O (configuration not stated),i,i,i,i,55
NC(N)=Nc1nc(CCN2C(=O)c3ccccc3C2=O)cs1,55,i,i,i,i
CCOc1ccccc1Nc1nc2ccccc2[nH]1,i,i,i,i,i
Cc1ccccc1C(=O)Nc1sc(C)c(C)c1C(=O)c1ccccc1,i,i,i,i,i
c1cc(-c2nnc3sc(C4CCCCC4)nn23)ccn1,88,i,i,i,i
CCc1ccc(OCCNC(=O)c2ccccc2SCc2ccc(F)cc2)cc1,51,i,i,i,50
O=C(OCn1nnc2ccccc2c1=O)c1ccc2ccccc2n1,i,i,i,i,i
O=C(O)C1CC=CCC1C(=O)N1CCCC1 (configuration not stated),i,i,i,i,i
COC(=O)c1cc(Cl)c(NC(=O)/C=C/c2ccc(OC)c(OC)c2)cc1OC,i,i,i,i,i
CC(NS(=O)(=O)c1ccc(Cl)cc1)C(=O)NCc1ccco1 (configuration not stated),66,i,i,i,i
CC1(C)C(=O)C2(CCCCC2)C(=O)OC1c1ccc(O)cc1 (configuration not stated),77,i,i,i,60
O=C(c1ccc(=O)[nH]c1)N(Cc1ccco1)C1(C(=O)NC2CCCC2)CCCCC1,i,i,i,i,i
O=C(O)c1ccc(NC(=O)C2(c3ccccc3)CCOCC2)cc1,i,i,i,i,i
CSc1nnc2c3ccccc3c3ccccc3c2n1,i,i,i,i,i
Cc1ccc(-n2cc(C(=O)c3ccccc3O)cn2)cc1,61,i,i,i,i
CCN(CC)S(=O)(=O)c1ccc2[nH]cc(C(=O)NCCc3ccc(OC)c(OC)c3)c(=O)c2c1,57,i,i,i,60
COc1ccc(OC)c(NC(=O)C23CCC(C)(C(=O)C2)C3(C)C)c1 (configuration not stated),i,2.3,i,i,i
COCCCn1c(SCC(=O)Nc2ccc(C(C)=O)cc2)nc2ccccc2c1=O,99,i,i,i,71
Cc1cccc(NCc2ccccc2O)c1C,96,i,i,i,61
O=C(CSc1nnc(COc2ccccc2)n1Cc1ccco1)Nc1ccc2c(c1)OCCO2,i,i,i,i,i
Cc1ccccc1Oc1ccc(Oc2ccccc2C)nn1,i,i,i,i,i
O=S(=O)(Nc1ccc(Cc2ccncc2)cc1)c1ccc(Br)cc1,100,i,i,i,99
Cc1ccc(-n2c(=O)[nH]cc(C(=O)N3CCc4ccccc43)c2=O)cc1C,i,i,i,i,i
SMILES,CYP2C19 inhib,CYP2C9 act,PLAP activator,CYP2C19 activ,CYP2C9 inh
COc1ccc(NS(=O)(=O)c2ccc(NC(=O)C3CCCO3)cc2)cc1 (configuration not stated),68.7,i,i,i,65.1
Cc1nnc2sc(-c3cccc(NC(=O)c4cccnc4)c3)nn12,i,i,i,i,i
c1coc(-c2nnc3sc(-c4cccs4)nn23)c1,64,i,i,i,i
CCOC(=O)C1CCCN(CC(=O)Nc2c(C(=O)OC)[nH]c3ccc(Br)cc23)C1 (configuration not stated),52,i,i,i,58
Cc1nc(NCC2CCCO2)c2nnn(Cc3ccccc3)c2n1 (configuration not stated),i,i,i,i,i
CC(C)(C)c1ccc(C(=O)CCCSC2=C(C#N)C(c3ccco3)C3=C(CCCC3=O)N2)cc1 (configuration not stated),i,i,i,i,67
Cc1nc2ccccc2c(=O)n1NC(=O)C1CCCCC1,i,i,i,i,i
CCOc1ccc(C(=O)NCCC(=O)NCCCC(=O)O)cc1,i,i,i,i,i
CC(C)C1N=C(c2ccc3c(c2)OCO3)CC(c2ccccc2O)N1 (configuration not stated),54.2,i,i,i,61.2
C=CCNc1ncnc2c1[nH]c1ccc(Cl)cc12,i,i,i,i,64
CCOC(=O)CC1ON(C)C(=O)N1c1ccc([N+](=O)[O-])cc1 (configuration not stated),98,i,i,i,i
Cc1nc(N2N=C3/C(=C/c4ccc(F)cc4)CCCC3C2c2ccc(F)cc2)sc1C(=O)N(C)C (configuration not stated),i,i,2,i,i
CO/N=C(/CS(=O)(=O)Cc1ccccc1Cl)c1ccc(Cl)cc1Cl,52,i,i,i,i
Cc1ccc2c(c1)c1c3n2CCN(C(=O)CN2CCN(C)CC2)C3CCC1 (configuration not stated),i,i,i,i,i
Cc1cccc(-c2noc(CCC(=O)NCc3ccccc3)n2)c1,i,i,i,i,i
Cc1cc(Br)c(S(=O)(=O)n2nnc3ccccc32)cc1C,i,i,i,i,i
O=C1CSC(c2ccccc2F)N1CCN1CCCCC1 (configuration not stated),i,i,i,i,i
CN(CC(=O)Nc1ccccc1C(=O)N1CCCC1)S(=O)(=O)c1ccc(Cl)cc1,i,i,i,i,i
CCCCCn1c(=O)[nH]c2cc(C(=O)NCCc3ccc(OC)c(OC)c3)ccc2c1=O,59,i,i,i,70
COc1nc(Oc2ccc(=O)[nH]n2)nc(N2CCOCC2)n1,i,i,i,i,i
CCn1c(SCC(=O)Nc2nc3ccccc3s2)nc2c(c1=O)SC(C)C2 (configuration not stated),96.7,i,i,i,98.4
CCOC(=O)c1cccc(N2C(=O)C3C(C2=O)C2C=CC3C23CC3)c1 (configuration not stated),i,i,i,i,i
Cc1csc(SCC(=O)Nc2ncc(Cl)c(C)c2Cl)n1,i,i,i,i,i
CCn1c(-c2ccccc2Cl)nn(CC(=O)Nc2ccccc2C)c1=S,51,i,i,i,i
CCC12CN3CC(CC)(CN(C1)C3c1ccc(OC(C)C)cc1)C2=O (configuration not stated),i,i,i,i,i
SMILES,CYP2C19 inhib,CYP2C9 act,PLAP activator,CYP2C19 activ,CYP2C9 inh
CN(CCNC(=O)c1cn(C)c2ccc(S(=O)(=O)N3CCCC3)cc2c1=O)CCc1ccccc1,i,i,i,i,i
O=C(Nc1ccccc1-c1nnc(SCc2ccc(Cl)cc2)o1)c1ccccc1,i,i,i,i,70
CC(C)C(C)(C#N)NC(=O)CSc1nc2scc(-c3ccco3)c2c(=O)n1-c1ccccc1 (configuration not stated),i,i,i,i,55
CC(=O)Nc1ccc(C(=O)Nc2ccc(S(=O)(=O)NCC3CCCO3)cc2)cc1 (configuration not stated),i,i,i,i,i
COc1cc(C(c2c(C)[nH][nH]c2=O)c2c(C)[nH][nH]c2=O)ccc1OC(=O)c1cccc([N+](=O)[O-])c1,i,i,i,i,i
CCCCN(CC(=O)Nc1c(C)cccc1CC)C(=O)SCC,70.8,i,i,i,i
CC1(C(=O)N(CC(=O)NC2CCCC2)Cc2ccco2)CC(=O)N=C2C=CC=CN21 (configuration not stated),i,i,i,i,i
CCC(C)NC(=O)CNC(=O)Cn1c(C)cc2ccccc2c1=O (configuration not stated),i,i,i,i,i
COc1cc(Cn2c(C(=O)O)cc3sccc32)cc(OC)c1OC,71,i,i,i,i
